MPTP block – permeability transition pore inhibition. AID 602449. inhibition, % at 10 µM. 360,000 tested, 1.4% active. isolated mouse mitochondria, Ca2+ swelling absorbance, 30 min;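 active = inhibition of 50% or more, scaled per plate between neutral and stimulator controls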
Mot1-301 SUMO – SUMOylation pathway inhibition by Mot1-301 growth rescue; S. cerevisiae Mot1-301 growth rescue, ATP luminescence, 38.5C; percent above DMSO median, 100 means doubled; growth rescue, % at 18.8 µM; 320,000 tested, 1% active; AID 2716;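 active = every valid replicate shows activation above 250% relative to neutral control wells; inactive = the rest, any valid replicate at or below 250%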
Yeast superoxide – yeast age-related superoxide inhibition as caloric restriction mimetic. superoxide response (% of plate mean), % at 10 µM. S. cerevisiae aged cells, superoxide DHE fluorescence; hits give low values. 330,000 tested, 0.18% active;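 active = superoxide response under a set limit, about three screen SD below normal, cut at about 65% in these data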;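 also: yeast aged for seven days with compound at 30 °C before DHE staining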
aDG glyco up – alpha-DG glycosylation activation | Pro5-aDG cells, alpha-DG glycosylation AlphaScreen (IIH6); 0% Pro5, 100% B10-LARGE cell signal | activation, % at 10 µM | 360,000 tested, 0.22% active | AID 624168;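 active = activation of at least 8% versus controls, or a plate z-score of at least 8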;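 also: Pro5 are CHO cells carrying HIG-tagged alpha-DG that lacks glycosylation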
FAS-TE inh – blocks the thioesterase domain of human fatty acid synthase | AID 602261 | inhibition, % at 15 µM | P49327 | recombinant FAS-TE, OMFH fluorogenic substrate, fluorescence endpoint | 360,000 tested, 0.67% active;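 active = compounds whose normalised, plate-corrected inhibition of enzyme fluorescence in the single-dose primary screen is 50% or more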
Cardio protect – myocardial damage modulation in H9c2 cells; H9c2 cardiomyocytes, H2O2 injury protection, ATPLite, 2 h; protection from H2O2 cell death, % at 20 µM; 360,000 tested, 0.63% active;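 active = compounds giving at least 50% protection of heart cells from peroxide-induced death in the single-dose screen, raw or plate-pattern-corrected value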
Mot1 SUMO dose – SUMO pathway inhibitors in yeast Mot1-301 growth; shares compounds with Mot1-301 SUMO; S. cerevisiae Mot1-301 galactose growth, ATP luminescence, 24 h; -100 = growth of slx-deleted rescue strain; growth activity, percent, % at 42 µM; 2,300 tested, under 10 active;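 active = Signal drops as the depositor expects, and the fitted half-maximal dose is no more than ten times the top valid tested dose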;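 also: more negative values mean stronger growth rescue toward the control strain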
Each line names hits and unclear results; the compound was inactive in the other large screens (follow-up assays come after a bar, where shown). Compounds with a hit are over-represented: about 3.8% of the library has one in this group of screens.

Cc1ccc(NC(=O)N[C@H](C(=O)O)C(C)C)c(C)c1	Mot1-301 SUMO 830 | Mot1 SUMO dose inactive
CCCCOC(=O)/C(=C/C=C/c1ccccc1)NC(=O)c1ccccc1	Mot1-301 SUMO 815 | Mot1 SUMO dose inactive
CS(=O)(=O)N1CCC(C(=O)Nc2ccc(Cl)cc2Cl)CC1	none (no result: Mot1-301 SUMO, Yeast superoxide)
Cc1ccc(SCC(=O)N2CCN(S(=O)(=O)c3cccs3)CC2)cc1	none
Cc1ccc(-n2nc3c(c2NC(=O)c2cc4ccccc4o2)CS(=O)(=O)C3)cc1	none
CS(=O)(=O)N(CC(=O)N1CCCC1)c1cccc(Cl)c1Cl	Mot1-301 SUMO 530.4 | Mot1 SUMO dose inactive
Cc1ccc(NC(=O)CSCC(=O)Nc2ccccc2N2CCCC2)cc1	Mot1-301 SUMO 421 | Mot1 SUMO dose inactive
Cc1cc(C)n(-c2nc3ccccc3nc2N2CCN(C(=O)c3ccccc3)CC2)n1	Mot1-301 SUMO 497 | Mot1 SUMO dose inactive
O=C(COc1cccc2c1CCNC2=O)Nc1cccc(C(F)(F)F)c1	none
O=C(Nc1ccccc1N1CCOCC1)c1cc(Br)c(Br)s1	Mot1-301 SUMO 760 | Mot1 SUMO dose inactive
C/C(=N\O)c1cc(Cl)cc(Cl)c1O	none
CCc1nnc(NC(=O)c2cccc(S(=O)(=O)N3CCN(c4ccccc4)CC3)c2)s1	Mot1-301 SUMO 572.0 | Mot1 SUMO dose inactive
O=C(O)c1cc(Cl)c(Cl)cc1C(=O)Nc1cccc2cccnc12	none
COCCN(CCOC)S(=O)(=O)c1ccc(C(=O)Nc2nc(-c3ccccc3)c(C(=O)c3ccccc3)s2)cc1	none
COc1ccc(C(C)(O)c2nc(-c3ccccc3OC)cs2)cc1 (configuration not stated)	none (no result: Mot1-301 SUMO, Yeast superoxide)
Cc1ccc(NC2CC(=O)N(c3ccc(N4CCCCC4)cc3)C2=O)cc1 (configuration not stated)	Mot1-301 SUMO 679.5 | Mot1 SUMO dose inactive
Cc1cc(OCC(=O)OCC(=O)N2CCc3ccccc3C2)ccc1Cl	none
O=C(COc1cccnc1[N+](=O)[O-])Nc1ccc2c(c1)CCC2	Mot1-301 SUMO 811 | Mot1 SUMO dose inactive
CCN(CC1COc2ccccc2O1)C(=S)NCCCN(C)C (configuration not stated)	Mot1-301 SUMO active | Mot1 SUMO dose inactive
CN1CCC(N(C)C(=O)c2ccccc2F)CC1	none
O=C(c1cn(-c2ccccc2)nc1-c1cccs1)N1CCOCC1	Mot1-301 SUMO active | Mot1 SUMO dose inactive
COc1cccc(CN(C)C(=O)c2cccc(S(=O)(=O)N3CCN(c4ccccc4)CC3)c2)c1OC	none (no result: Mot1-301 SUMO, Yeast superoxide)
O=C(CSc1ccc(Br)cc1)Nc1ccccc1N1CCOCC1	Mot1-301 SUMO 722 | Mot1 SUMO dose inactive
O=C(NNC(=S)Nc1ccc(C(=O)O)c(O)c1)c1ccncc1	none (no result: Mot1-301 SUMO, Yeast superoxide)
COc1ccc2[nH]c(=O)c(CN(C(=O)c3cccnc3)c3ccccc3)cc2c1	none
CC(C1CC1)N(Cc1ccccc1)C(=S)Nc1ccccc1 (configuration not stated)	none
CC(=O)C(=Nc1cccc(Cl)c1)NNc1ccccc1C	none
CC(=O)c1nnn(-c2nc(N)nc(N(c3ccccc3)c3ccccc3)n2)c1C	none
N#Cc1ccc(Oc2ccc(S(=O)(=O)N3CCCCC3)cn2)cc1	Mot1-301 SUMO 764.0 | Mot1 SUMO dose inactive
CC1CCN(C(=O)c2[nH]cnc2C(=O)NCC(=O)OCc2ccccc2)CC1	Mot1-301 SUMO 789.8 | Mot1 SUMO dose inactive
Cc1ccc(CCNC(=O)C2CCC(=O)N(Cc3ccccc3F)C2)o1 (configuration not stated)	none
COc1ccc(-c2[nH]ncc2CNCCn2cccn2)c(F)c1	Mot1-301 SUMO active | Mot1 SUMO dose inactive
C[C@@H]1CN([C@H](C)CO)C(=O)CCCn2nncc2CO[C@H]1CN(C)Cc1cccc2c1OCCCO2	none (no result: Mot1-301 SUMO, Yeast superoxide)
COc1ccc(NC(=O)c2ccc(-c3csc(C)n3)cc2)cc1	Mot1-301 SUMO 796 | Mot1 SUMO dose inactive
CC(C)Cc1cc(CN2CCC(CO)(Cc3ccccc3)CC2)[nH]n1	Mot1-301 SUMO 455.4 | Mot1 SUMO dose inactive
N=c1c2c(n(Cc3ccc(Cl)c(Cl)c3)c3c1CCC3)CCCC2	Mot1-301 SUMO active | Mot1 SUMO dose inactive
COc1ccc(S(=O)(=O)N2CCN(c3ccc(F)cc3)CC2)cc1C(=O)N1CCOCC1	Mot1-301 SUMO 432 | Mot1 SUMO dose inactive
O=c1c(O)c(-c2cccs2)oc2ccccc12	none
Cc1ccc(N2CC(C(=O)N3CCC(C(=O)Nc4ccc(Br)cc4)CC3)CC2=O)cc1 (configuration not stated)	none
CCn1nc(CC(=O)Nc2ccc(-n3cnnn3)c(C)c2)c2ccccc2c1=O	Mot1-301 SUMO 723.7 | Mot1 SUMO dose inactive
COc1ccccc1NC(=O)COC(=O)CC(C)(C)CC1=NS(=O)(=O)c2ccccc2N1	Mot1-301 SUMO 396 | Mot1 SUMO dose inactive
CC12CC3(C)CC(C)(C1)CC(C(=O)NC(=S)N1CCCC1)(C2)C3	Mot1-301 SUMO 766 | Mot1 SUMO dose inactive
CCn1nc(C(=O)OCc2cccc(S(=O)(=O)N(C)C)c2)c2ccccc2c1=O	Mot1-301 SUMO 849.8 | Mot1 SUMO dose inactive
c1ccc(CNc2cccnc2)cc1	none (no result: Mot1-301 SUMO, Yeast superoxide)
CCOc1ccc(NC(=O)CC2C(=O)N(c3ccccc3)C(=S)N2Cc2ccccn2)cc1 (configuration not stated)	Mot1-301 SUMO active | Mot1 SUMO dose inactive
Cc1ccc(N(CC(O)CN2CCCCC2)S(=O)(=O)c2ccccc2)cc1 (configuration not stated)	none
C[C@H](CO)N1C[C@H](C)[C@@H](CN(C)C(=O)Nc2ccc3c(c2)OCO3)Oc2c(NC(=O)C3CCCCC3)cccc2C1=O	none
Cc1nnc(NC(=O)c2cccc(S(=O)(=O)N3CCCC3)c2)s1	Mot1-301 SUMO 575.8 | Mot1 SUMO dose inactive
CC(C)(C)C1c2[nH]c3ccccc3c2CCN1Cc1cccc(OCCO)c1 (configuration not stated)	Mot1-301 SUMO 710 | Mot1 SUMO dose inactive
COc1ccc(COC(=O)c2cccc(S(=O)(=O)N3CCN(C(C)=O)CC3)c2)cc1	none
CN(CC(=O)NCc1cccs1)CC(=O)Nc1ccccc1Cl	none (no result: Mot1-301 SUMO, Yeast superoxide)
O=c1c(O)c(-c2ccccc2)oc2cc(O)cc(O)c12	none (no result: Mot1-301 SUMO)
COC(=O)c1cccc(NC(=O)/C=C/c2ccc([N+](=O)[O-])cc2)c1	none
O=C(Cn1sc2ccccc2c1=O)NC12CC3CC(CC(C3)C1)C2	Mot1-301 SUMO 387 | Mot1 SUMO dose inactive
CCCOC(=O)C1=C(C)NC2=C(C(=O)CCC2)C1c1cccs1 (configuration not stated)	Mot1-301 SUMO 451 | Mot1 SUMO dose inactive
CC(C)(CC(=O)OCC(=O)Nc1ccccc1F)CC1=NS(=O)(=O)c2ccccc2N1	none

High-throughput results: PubChem, several laboratories
